# Hits are enriched below; roughly 3% of the tested compounds scored in any of these assays.
# LMP1 NFkB inh: Epstein-Barr LMP1 NF-kappaB reporter inhibition; LMP1-induced NF-kappaB luciferase reporter cells, luminescence; inhibition, % at 12.5 µM; hit rate 0.69% among 350,000; AID 504558; in the data active = inhibition above about 41%;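 note: 0% = neutral control wells and 100% = reference inhibitor control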
# KKLEB cytotox: counter-screen for CF NF-kB inhibitors: cytotoxicity. KKLEB CF airway cells viability, ATPlite luminescence, overnight; hits give low values; cells stimulated with P. aeruginosa culture filtrate. activity change (cytotoxicity), % at 5 µM. hit rate 0.36% among 360,000. AID 602141;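 active = corrected activity change at or below -50% at 5 µM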
# CF NFkB inh: inhibitors of cystic fibrosis induced NF-kB; KKLEB NF-kB-GFP reporter, PAF-induced, GFP fluorescence overnight; inhibition, % at 5 µM; AID 588850; hit rate 0.86% among 360,000;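 active = at least 50% inhibition at 5 µM, scaled per plate between neutral and stimulator controls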;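 note: PAF is a Pseudomonas aeruginosa culture filtrate used as stimulus; plate controls were PAF-stimulated DMSO wells for no effect and unstimulated DMSO wells for full effect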
# HIF-2a inh: blocks HIF-2a reporter activity; 786-0 RCC cells HIF-2a reporter, luciferase luminescence, overnight; inhibition, % at 18.8 µM; hit rate 0.72% among 360,000;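 active = inhibition of the luminescence signal of 40% or more relative to plate controls, in a single-dose primary screen at 18.75 µM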
# Peg3 promoter: Peg3 promoter activity inhibition | HeLa PEG-Prom luciferase reporter, luminescence, overnight | inhibition, % at 20 µM | hit rate 1.7% among 360,000;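 active = inhibition of at least 50% at 20 µM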
# TRPM1 prom inh: inhibitors of MITF-driven TRPM1 promoter in melanoma cells | inhibition, % at 12.5 µM | SK-MEL-5 TRPM1 promoter luciferase, 24 h | hit rate 0.83% among 330,000;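 active = mean inhibition across replicates of 60% or more, whatever share of single replicates reaches that level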
# CF NFkB conf: CF NF-kB inhibition confirmation, single concentration; shares compounds with CF NFkB inh; KKLEB CF airway cells, PAF-induced NF-kB-GFP fluorescence, overnight; inhibition, % at 5 µM; hit rate 64% among 1,300; AID 602472; in the data active = inhibition above about 40%;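 note: stimulus PAF is a Pseudomonas aeruginosa filtrate and not platelet activating factor; plate controls were DMSO wells with stimulus for no effect and unstimulated DMSO wells for full effect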
# * hit, by the source's call; / = not tested or not shown.
SMILES,LMP1 NFkB inh,KKLEB cytotox,CF NFkB inh,HIF-2a inh,Peg3 promoter,TRPM1 prom inh,CF NFkB conf
O=C(NCCc1cccc(Cl)c1)c1ccc(OC2CCN(Cc3ccccn3)CC2)cc1,/,-8.1,16.1,12.6,-16.5,47.2,/
COc1ccc(OC)c(NC(=O)C2(C)CCN2C(=O)C(C)(C)c2ccccc2)c1 (configuration not stated),/,1.6,3.7,3.9,2.8,/,/
O=C(Nc1cc(-c2nc3ncccc3o2)ccc1Cl)c1ccc([N+](=O)[O-])o1,-26.4,-22.9,80.3*,-46.1,88.0*,79.3*,-182.0
COc1ccc(-c2csc(C(NC(C)=O)c3ccccc3)n2)cn1 (configuration not stated),/,13.6,-9.7,-58.6,-9.7,/,/
COc1cccc(Nc2ncnc3ccc(Br)cc23)c1,26.6,-14.0,62.2*,10.9,16.2,/,86.7*
CC1=C(C(=O)N2CCCCCC2)CC(CC(=O)NCCN2CCOCC2)C(=O)N1Cc1ccc(C(C)(C)C)cc1 (configuration not stated),/,/,/,5.5,/,/,/
C=CC[C@@H](CC(=O)N[C@H](CO)Cc1ccccc1)C(=O)NC[C@H](OC(=O)[C@@H](CC=C)Cc1ccc(F)cc1)c1ccccc1,-5.3,-40.6,54.2*,-2.2,78.6*,-7.1,63.0*
C[C@@]12CCC=C[C@H]1[C@H](c1ccc3ccccc3c1Br)N(Cc1ccccc1)C2=O,6.6,-20.9,57.2*,26.1,44.6,18.9,40.0*
CC(C)=CCc1c(O)cc(O)c2c1OC(c1ccc(O)cc1)CC2=O (configuration not stated),-6.4,-12.4,52.6*,13.8,24.7,-13.7,71.8*
COc1ccc(CC(N)c2csc(NC(=O)c3cccs3)n2)cc1 (configuration not stated),/,-29.9,-7.7,1.6,13.1,/,/
COc1ccc(C(=O)Nc2ccc(O)c3c(=O)cc(-c4cccc(Cl)c4)oc23)cc1,2.8,-33.2,50.3*,-46.2,-56.6,8.2,1.5
COc1ccc(NC(=O)c2cc3c(-c4ccc(OC)c(OC)c4)nn(C)c3s2)cc1OC,13.3,-20.8,86.9*,-2.0,-69.0,22.2,61.6*
CCOC(=O)N1CCC(NC(=O)c2ccc3c(c2)N=C(C)c2c(C)ccc(C)c2S3)CC1,12.0,-18.5,57.3*,24.5,20.9,59.1,57.6*
C=C1C(=O)[C@]23C[C@H]1CC[C@H]2[C@]1(C)[C@@H](O)CC[C@@](C)(C(=O)O)[C@H]1C[C@@H]3O,/,7.7,83.5*,2.5,-7.9,/,82.8*
CCC(c1nnnn1-c1ccc2c(c1)OCCO2)N1CCN(C(C)=O)CC1 (configuration not stated),/,/,/,3.0,/,/,/
COC(=O)c1ccc(-c2ccc(OC)c([C@H]3[C@H]4C=CC[C@@H](C)[C@@H]4C(=O)N3Cc3ccccc3)c2)cc1,9.8,-12.3,66.4*,23.6,29.2,-23.5,52.7*
C=C1C(=O)[C@]23C[C@H]1CCC2[C@@]1(C)C(C[C@@H]3O)[C@](C)(C(=O)O)C[C@H](O)[C@@H]1O (some centres not stated),/,15.9,-12.0,7.9,-0.8,/,/
CC(=O)Nc1ccc(/C=N/NC(=O)CC2CCCCC2)cc1,/,-12.9,-12.5,-26.1,-8.7,/,/
COC(CNC(=O)CCc1c(C)nc2c(c(C)nn2-c2ccc(C)cc2)c1C)OC,6.2,-0.1,4.3,1.8,-3.0,8.9,/
Cc1ccc(C(=O)c2cc([N+](=O)[O-])ccc2N2CCCCC2)c(C)c1,2.0,-49.6,63.0*,29.6,16.9,31.1,83.2*
O=C(Nc1nnc(C(F)(F)F)s1)c1ccc(Br)s1,-6.5,-20.3,53.9*,-240.4,-179.6,-30.0,83.0*
CC(O)(c1ccc(F)c(F)c1)c1nc(-c2ccc(S(C)(=O)=O)cc2)cs1 (configuration not stated),/,19.0,-28.5,11.8,23.4,/,/
CC(=O)c1ccc(-c2c(CCO)sc3ccccc23)cc1,/,/,/,-95.2,/,/,/
O=C(c1ccc(-n2cnnn2)cc1)N1CCOCC1,5.2,7.7,-2.6,9.0,12.6,-9.6,/
CC(=O)c1cccc(-c2cnc3c(NC=O)cc(-c4ccc(F)cc4)cn23)c1,/,-15.4,-3.8,17.4,44.0,/,/
Clc1ccc(-c2nc3c4ccccc4ccn3c2CC2CCCCC2)cc1,/,/,/,-80.5,/,/,/
O=C(N/N=C/c1ccc(Br)s1)c1ccco1,-11.5,2.5,-13.4,-214.0,-178.8,-76.2,/
